Data on 37 compounds can be found in PMC5540273 (PLoS ONE, 2017).

SMILES strings stand for the structures.

What all share (details): concentration: 1 μM, replicates: in singlicate; n = 1
Assay [1] has as its system ZAK.
The test system of assay [2] is ZAP70.
Assay [3] concerns T1, p38-alpha.
T1 construct: gene MAPK14

For assay [4], the system named is T2, p38-beta.
T2 construct: gene MAPK11

In assay [5] the test system is p38-delta.
Assay [6] has as its system T3, p38-gamma.
T3 construct: gene MAPK12
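Note: KINOMEscan kinase panel screen.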

As for `N#CC1(c2cccc(C(=O)Nc3cccc(Oc4ccc5nc(NC(=O)C6CC6)sc5n4)c3)c2)CC1`, the “%Inh” value in assay [1] was found to be 90%; in assay [2] it was 0%; in assay [3], 40%; in assay [4], 36%; in assay [5], 0%; in assay [6], 26%.
Consider `COC(=O)Nc1nc2ccc(Oc3ccc(NC(=O)Nc4cc(C(F)(F)F)ccc4F)cc3)cc2[nH]1.Cl` [GW654607], for which the “%Inh” value in assay [1] worked out at 98%; in assay [2], 0%; in assay [3], 88%; in assay [4], 70%; in assay [5], 65%; in assay [6], 9%.
With `COC(=O)Nc1nc2ccc(Oc3ccc(CC(=O)Nc4cc(C(F)(F)F)ccc4F)cc3)cc2[nH]1` [GW680903], the “%Inh” value in assay [1] is 91.6%; in assay [2] it was 38%; in assay [3], 6%; in assay [4] it was 0%; in assay [5] it was 47%; in assay [6], 0%.
`CC(C)c1nc(-c2ccc(F)c(NS(=O)(=O)c3c(F)cccc3F)c2)c(-c2ccnc(Nc3ccc(N4CCOCC4)nc3)n2)s1` [GSK1804250]: the “%Inh” value was found to be 98.3% in assay [1]; 0% in assay [2]; 96% in assay [3]; 38% in assay [4]; 57% in assay [5]; 1% in assay [6].
On to `CN(C)CCNS(=O)(=O)c1ccc(-c2ccnc3[nH]ccc23)cc1` [GSK977620], for which the “%Inh” value in assay [1] worked out at 83%; in assay [2], 0%; in assay [3] it was 0%; in assay [4], 1%; in assay [5] it was 39%; in assay [6], 0%.
For the compound `COc1cccc(C2=C(Nc3cccc(O)c3)C(=O)NC2=O)c1` [SB-390771], the “%Inh” value is given as 38% in assay [1]; 5% in assay [2]; 0% in assay [3]; 0% in assay [4]; 45% in assay [5]; 18% in assay [6].
On to `Cc1ccc(NC(=O)c2ccnc(N3CCCCC3)c2)cc1-c1ccc(C(=O)NCC2CC2)cc1` [GW775610], for which the “%Inh” value in assay [1] came to 21%; in assay [2], 0%; in assay [3], 99.9%; in assay [4], 100%; in assay [5], 2%; in assay [6], 62%.
`Cl.Cl.NCC(NC(=O)c1cc(-c2cccnc2)c(-c2ccnc3[nH]ccc23)s1)c1ccccc1` (stereo not drawn) [GSK1323434]: the “%Inh” value in assay [1] amounted to 7%; in assay [2], 0%; in assay [3], 31%; in assay [4], 0%; in assay [5] it was 21%; in assay [6], 32%.
As to `Cn1cc(-c2ccc3c(c2)CCN3C(=O)Cc2cc(F)cc(C(F)(F)F)c2)c2c(N)ncnc21` [GSK2635225], the “%Inh” value turned out to be 11% in assay [1]; 0% in assay [2]; 0% in assay [3]; 0% in assay [4]; 46% in assay [5]; 0% in assay [6].
In the case of `O=C1NC(=O)C(c2ccccc2Cl)=C1Nc1cccc(Cl)c1` [SB-342409], the “%Inh” value in assay [1] is 21%; in assay [2] it was 0%; in assay [3], 0%; in assay [4], 0%; in assay [5], 28%; in assay [6], 0%.
On to `Fc1cc(Cl)ccc1Nc1ccnc2cc(-c3ccc(CN4CCOCC4)o3)ccc12` [GW560109], for which the “%Inh” value in assay [1] amounted to 50%; in assay [2], 3%; in assay [3] it was 28%; in assay [4] it was 0%; in assay [5], 25%; in assay [6] it was 0%.
Turning to `O=C(Nc1n[nH]c2nc(-c3cccc(O)c3)ccc12)C1CC1` [SB-711805], the “%Inh” value in assay [1] was determined as 25%; in assay [2] it was 23%; in assay [3], 7%; in assay [4] it was 18%; in assay [5] it was 0%; in assay [6] it was 12%.
Consider `Cl.N#CCc1ccc(Nc2nccc(Nc3ccc(Oc4ccccc4)cc3)n2)cc1` [GW639905], for which the “%Inh” value is recorded as 45% in assay [1]; 0% in assay [2]; 0% in assay [3]; 0% in assay [4]; 5% in assay [5]; 0% in assay [6].
As for `Cc1ccc(O)cc1Nc1ccnc2cc(-c3ccc(CN4CCCCC4)o3)ccc12` [GW557777], the “%Inh” value worked out at 75% in assay [1]; 0% in assay [2]; 15% in assay [3]; 6% in assay [4]; 0% in assay [5]; 18% in assay [6].
As for `O=C(Nc1n[nH]c2nc(-c3ccccc3)ccc12)C1CC1` [SB-708999], the “%Inh” value is on record as 15% in assay [1]; 19% in assay [2]; 10% in assay [3]; 29% in assay [4]; 25% in assay [5]; 2% in assay [6].
For `Cc1ccc(NC(=O)c2cccc(N3CCCCC3)c2)cc1-c1ccc(C(=O)NCC2CC2)cc1` [GSK1917008], the “%Inh” value is listed as 33% in assay [1]; 0% in assay [2]; 99.9% in assay [3]; 99.4% in assay [4]; 46% in assay [5]; 50% in assay [6].
Regarding `COc1cccc(CC(=O)N2CCc3cc(-c4cn(C)c5ncnc(N)c45)ccc32)c1` [GSK2608899], the “%Inh” value is 0% in assay [1]; 0% in assay [2]; 0% in assay [3]; 0% in assay [4]; 48% in assay [5]; 0% in assay [6].
On to `Nc1cccc(-c2ccc3c(N)n[nH]c3c2)c1` [GSK2193613], for which the “%Inh” value in assay [1] is reported as 11%; in assay [2], 0%; in assay [3], 6%; in assay [4], 0%; in assay [5] it was 17%; in assay [6], 45%.
With `Cc1ccc(NC(=O)c2ccc(Cl)c(Cl)c2)cc1-c1ccc(C(=O)Nc2ccncc2)cc1` [GSK1398460], the “%Inh” value in assay [1] is 49%; in assay [2], 0%; in assay [3], 0%; in assay [4], 12%; in assay [5], 24%; in assay [6], 0%.
As to `Nc1ncc(-c2cn[nH]c2)c2scc(-c3ccc4c(c3)CCN4C(=O)Cc3ccccc3)c12` [GSK2593067], the “%Inh” value in assay [1] turned out to be 50%; in assay [2] it was 4%; in assay [3], 0%; in assay [4], 0%; in assay [5], 15%; in assay [6], 0%.
For `CSc1ccc(NC2=C(c3ccc(Cl)cc3)C(=O)NC2=O)cc1` [SB-317658], the “%Inh” value in assay [1] was 28%; in assay [2], 0%; in assay [3] it was 0%; in assay [4] it was 12%; in assay [5], 11%; in assay [6], 0%.
`CN(C)c1ncnc2nc[nH]c12` [SKF-31736]: the “%Inh” value is recorded as 0% in assay [1]; 7% in assay [2]; 7% in assay [3]; 0% in assay [4]; 0% in assay [5]; 2% in assay [6].
With `CC(C)(C)c1ccc(C(=O)Nc2cn3cc(-n4ccnc4)ccc3n2)cc1`, the “%Inh” value turned out to be 7% in assay [1]; 0% in assay [2]; 11% in assay [3]; 9% in assay [4]; 21% in assay [5]; 0% in assay [6].
For `Cc1ccc(-c2ccc3occ(-c4ccc(S(C)=O)cc4)c3c2)nn1` (stereo not drawn), the “%Inh” value in assay [1] amounted to 0%; in assay [2], 13%; in assay [3], 0%; in assay [4], 10%; in assay [5], 0%; in assay [6], 0%.
On to `Cl.Cl.NC(CNC(=O)c1cc(Br)c(-c2ccnc3[nH]ccc23)s1)c1ccccc1` (stereo not drawn) [GSK1322949], for which the “%Inh” value in assay [1] amounted to 11%; in assay [2] it was 0%; in assay [3], 23%; in assay [4], 0%; in assay [5], 14%; in assay [6], 50%.
For `CCn1cnc2c(NCc3ccccc3)ncnc21` [SKF-96418], the “%Inh” value in assay [1] is given as 0%; in assay [2], 30%; in assay [3], 0%; in assay [4], 0%; in assay [5] it was 0%; in assay [6] it was 0%.
On to `COc1cccc2c(-c3ccncc3)c(-c3ccc(F)cc3)nn12` [GW468513], for which the “%Inh” value in assay [1] was found to be 16%; in assay [2], 9%; in assay [3], 99.9%; in assay [4] it was 82%; in assay [5] it was 34%; in assay [6], 0%.
Take `CN1CCN(Cc2ccc(NC(=O)Nc3ccc(N(C)c4ccnc(Nc5ccc(CS(C)(=O)=O)cc5)n4)cc3)cc2)CC1.Cl` [GW827654]: the “%Inh” value in assay [1] amounted to 21%; in assay [2], 52%; in assay [3], 0%; in assay [4] it was 0%; in assay [5] it was 0%; in assay [6], 48%.
`COc1ccc(C)c(Nc2ccnc(Nc3ccc(-c4cnc[nH]4)cc3)n2)c1.Cl` [GW784041]: the “%Inh” value in assay [1] is on record as 92.4%; in assay [2], 0%; in assay [3], 0%; in assay [4] it was 14%; in assay [5], 11%; in assay [6] it was 42%.
As to `O=C(O)C(F)(F)F.O=c1[nH]ccc2nc(N[C@@H]3CCNC3)nc(Nc3ccc4c(c3)S(=O)(=O)CC4)c12` [GSK2181306], the “%Inh” value in assay [1] worked out at 0%; in assay [2], 1%; in assay [3], 0%; in assay [4] it was 0%; in assay [5], 44%; in assay [6], 23%.
In the case of `CC(=O)Nc1cn2nc(Oc3cccc(NC(=O)c4cccc(C(F)(F)F)c4)c3)ccc2n1`, the “%Inh” value in assay [1] came to 98.6%; in assay [2] it was 0%; in assay [3], 32%; in assay [4], 28%; in assay [5] it was 0%; in assay [6] it was 34%.
For `Cn1cc(-c2cnc(N)c3c(-c4ccc5c(c4)CCN5C(=O)Cc4ccccc4)csc23)cn1` [GSK2593074], the “%Inh” value was 59% in assay [1]; 0% in assay [2]; 8% in assay [3]; 1% in assay [4]; 0% in assay [5]; 14% in assay [6].
In the case of `O=C(Nc1n[nH]c2cc(-c3cccs3)ccc12)C1CC1` [SB-731284], the “%Inh” value was 22% in assay [1]; 12% in assay [2]; 0% in assay [3]; 0% in assay [4]; 0% in assay [5]; 22% in assay [6].
`Nc1ncnc2scc(-c3ccc(NC(=O)Cc4cc(F)ccc4F)cc3)c12.O=C(O)C(F)(F)F` [SB-731254-M]: the “%Inh” value worked out at 4% in assay [1]; 0% in assay [2]; 0% in assay [3]; 7% in assay [4]; 0% in assay [5]; 41% in assay [6].
For the compound `CCNC(=O)/C=C/c1n[nH]c2cc(Sc3ccccc3C(=O)NC)ccc12`, the “%Inh” value in assay [1] worked out at 48%; in assay [2] it was 0%; in assay [3], 13%; in assay [4] it was 11%; in assay [5], 18%; in assay [6], 16%.
For the compound `CNc1nccc(-c2ccc3c(N)n[nH]c3c2)n1` [GSK2206003], the “%Inh” value in assay [1] was found to be 22%; in assay [2] it was 0%; in assay [3], 6%; in assay [4], 0%; in assay [5] it was 22%; in assay [6], 25%.
As for `COc1ccc(C2=C(Nc3cccc(O)c3)C(=O)NC2=O)cc1` [SB-390766], the “%Inh” value was determined as 7% in assay [1]; 0% in assay [2]; 23% in assay [3]; 0% in assay [4]; 94.4% in assay [5]; 0% in assay [6].
